In all, about 1,800 compounds went through this assay and fewer than 10 were called active. Not all results are given here. Potency and affinity values are given separately. Unmarked numbers belong to inactive results. No rule for the calls is given here.
Experiment: antiviral activity against H1N1 influenza, dose response, cell-based, strain KY180 (AID 540254)
Conditions: H1N1 KY180 influenza antiviral cell-based screen; series mostly up to 40 µM; inhibition: at the top concentration

Compound | inhibition [%]
COc1cccc(C(=O)O/N=C(\N)c2ccncc2)c1 | -0.25
Cc1ccc(NC(=O)N2CCCCCC2)cc1C | 0
CCN(CC)CCN1C(=O)c2oc3ccc(F)cc3c(=O)c2C1c1ccncc1 (centres undefined) | 0
CN(CC(=O)NCc1ccccn1)S(=O)(=O)c1ccc(Br)cc1 | 0
CC(=O)Nc1cccc(NC(=O)CSc2nn3c(=O)c(C)nnc3s2)c1 | 0.5
Cc1ccn(CC(=O)N/N=C/c2cc([N+](=O)[O-])ccc2O)n1 | -1.27
Cc1cccc(NC(=O)CCN2C(=O)c3ccccc3S2(=O)=O)c1C | 2.53
O=C(CN1C(=O)C2CCCCC2C1=O)Nc1nc(-c2ccccn2)cs1 (centres undefined) | -4.7
Cc1c(N=Nc2c(O)n(Cc3ccccc3)c(=O)[nH]c2=O)c(=O)n(-c2ccccc2)n1C | -1.51
C=CC(=O)Nc1ccc(N(C)c2ccnc(Nc3ccc(N4CCN(C)CC4)cc3)n2)cc1 | -2.51
CC(=O)N(Cc1ccc(F)cc1)C1=C(NCCc2ccccc2)C(=O)c2ccccc2C1=O | -5.15
O=C(O)c1ccc(N=Nc2c(O)ccc3ncccc23)cc1 | 0
Cc1nc2sccn2c(=O)c1S(=O)(=O)Nc1cccc(Cl)c1C | -0.25
CC(=NNC(=S)N1CC2CCC(CC2)C1)c1ccncn1 | -2.95
Clc1ccc(OCc2nc(-c3ccncc3)no2)c(Br)c1 | -0.56
CN1C(=O)/C(=C/c2cc(N=Nc3ccccc3)ccc2O)SC1=S | -5.15
O=C(CSc1ccc(-c2ccccn2)nn1)Nc1ccc(F)c(F)c1 | 0.25
COc1ccc(N2CCN(C(=O)CCC(=O)N3CCOc4ccc(Cl)cc43)CC2)cc1 | -1.47
Cc1ccc2ccc3cccnc3c2n1 | -2.01
Cc1noc(/C=C/N(C)C)c1S(=O)(=O)N1CCCC(C(=O)NC2CCCCC2)C1 (centres undefined) | 2.53
COc1ccc(N=Nc2cc(OC)c(N)cc2OC)cc1 | -1.51
O=C(NC(=S)NNC(=O)c1ccccc1O)c1ccco1 | 1.27
CC1COCC(C)N1C1=C(Cl)C(=O)c2ccccc2C1=O (centres undefined) | -2.95
COc1ccccc1N1CCN(C2CCCN(C(=O)c3cccc(-c4ccco4)c3)C2)CC1 (centres undefined) | -2.46
Clc1ccc(-c2ccc(-c3nn4c(-c5ccco5)nnc4s3)o2)cc1 | -2.46
CCCCCn1cnc2c(sc3nc4c(cc32)CSC(C)(C)C4)c1=O | 0
CCN(CC)C(=O)C1CCCc2c1[nH]c1ccc(Cl)cc21 (centres undefined) | -1.51

Compound | inhibition [%]
CC(NC(=O)C(=O)NN=C1CCCCCCC1)c1ccccc1 (centres undefined) | -0.5
COc1ccc(NC(=O)CSc2n[nH]c(-c3ccccn3)n2)cc1 | -3.8
O=C(N/N=C/c1c(O)n(C2CC2)c(=S)[nH]c1=O)c1ccccc1O | 0.56
Cc1ccc(NC(=O)CSc2nnc(C)c(=O)n2N)c(C)c1 | 1.57
Cc1ccc(CN2CCC(n3nccc3NC(=O)CCCc3ccccc3)CC2)o1 | 0
O=C1CCCN1CC(=O)N1CCCC(N2CCN(c3cccc(Cl)c3)CC2)C1 (centres undefined) | 0.67
CCNC(=O)CC1C(=O)N(c2ccc(F)cc2)C(=O)N1Cc1ccc(OC)cc1 (centres undefined) | 1.27
O=C1C=C(c2c(O)ccc3ccccc23)c2ccccc2C1=O | -2.46
CCOC(=O)C1=C(C)n2c(s/c(=C/c3cccc([N+](=O)[O-])c3)c2=O)=NC1c1ccc(O)c(OC)c1 (centres undefined) | -1.27
CCC(C(=O)N/N=C(\C)c1cccnc1)c1ccccc1 (centres undefined) | 0.98
CN(CCCC(=O)O)c1ccc(N=Nc2ccc([N+](=O)[O-])cc2)cc1 | 0
COc1cccc(C(=O)NN2c3ccccc3CCc3ccccc32)c1 | 0
N#C/C(=C/c1cn(-c2ccccc2)nc1-c1cccc(OCc2ccc(F)cc2)c1)C(=O)NCCCn1ccnc1 | -5.59
CC1NC(=O)NC1CCCCCC(=O)Nc1ccc(F)c(Cl)c1 (centres undefined) | 0
CCOC(=O)C(C(C)=O)c1c(Br)c(O)c(O)c2c(C(=O)c3ccc(C)cc3)coc12 (centres undefined) | -2.53
Cc1ccc(-n2c(SCC(=O)NCc3ccco3)nc3c([nH]c4ccccc43)c2=O)cc1 | -0.49
CC(C)CC1Nc2ncnc(N3CCN(c4ccccc4)CC3)c2N(Cc2ccccc2)C1=O (centres undefined) | -0.56
C[C@@H](C(=O)Nc1nc(-c2ccccn2)cs1)N1C(=O)C2CCCCC2C1=O (some centres undefined) | 0.5
COc1ccc(C2(c3ccc(OC)cc3)NC(=O)N(CC(=O)Nc3ccc(OC(F)F)cc3)C2=O)cc1 | -2.95
Cn1nc(CC(=O)NC2CCCCCC2)c2ccccc2c1=O | 1.25
O=C(CCS(=O)(=O)c1ccc(F)cc1)Nc1nc(-c2ccccn2)cs1 | -4.7
COc1ccc(C2C(C#N)=C(N)Nc3onc(C(C)(C)C)c32)c(OC)c1 (centres undefined) | 0.25
Oc1cccc(/C=N/NC(=S)Nc2cccnc2)c1O | 0.22
CCOC(=O)c1c(C)[nH]c(C(=O)N/N=C/c2cc([N+](=O)[O-])ccc2O)c1C | -1.27
Cc1[nH]c2ccccc2c1C(c1ccccn1)c1c(C)[nH]c2ccccc12 | 0.5
Cc1[nH]c2ccccc2c1SCC(=O)N1CCOCC1 | 1.25
Cc1ccc(S(=O)(=O)NCc2ccc3c(c2)cc(C)n3C)cc1 | -2.91
